The text below walks through data of article PMC7819943, “Rice protein-binding microarrays: a tool to detect cis-acting elements near promoter regions in rice”.

Whole data set: some 39,000 sequences, median “fluorescence intensity (a.u.)” near 4,300, cut for the highest 2% near 39,000. The list comes from a sample in which the highest values are over-represented; it also holds similar and randomly drawn sequences.

The target in this experiment is T1, OsSMF1 (Oryza sativa, UniProt Q6ZLB0 1-436).
T1 sequence: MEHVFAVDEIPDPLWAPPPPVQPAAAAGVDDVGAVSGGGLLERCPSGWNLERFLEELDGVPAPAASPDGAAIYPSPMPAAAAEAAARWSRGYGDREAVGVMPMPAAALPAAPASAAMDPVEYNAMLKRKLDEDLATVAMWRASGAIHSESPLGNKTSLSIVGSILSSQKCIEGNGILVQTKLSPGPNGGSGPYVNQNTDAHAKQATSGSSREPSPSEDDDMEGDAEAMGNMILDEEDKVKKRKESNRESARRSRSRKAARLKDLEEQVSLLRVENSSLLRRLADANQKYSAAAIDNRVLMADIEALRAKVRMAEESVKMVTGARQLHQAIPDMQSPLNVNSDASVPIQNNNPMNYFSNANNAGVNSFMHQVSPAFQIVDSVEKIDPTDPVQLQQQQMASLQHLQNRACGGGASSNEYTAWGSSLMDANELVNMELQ
As to the kind of experiment: protein-binding microarray (RPBM); PBS, 2% BSA, 51.3 ng/ul salmon testes DNA, 50 uM zinc acetate, 200 nM TF, 25 C, 1 h; high values mean tight binding. To be noted: protein: recombinant; tags: N-terminal polyhistidine and DsRed monomer fusion (pET32a); chain copies: 2; label: CyDye5-dUTP incorporated in the synthesized complementary strand; 3' TTTTT single-stranded linker to array surface; dsDNA, one strand shown. The method in brief: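 Per-feature fluorescence intensity (arbitrary units), read on an Axon 4000B scanner, is the binding signal. Transcription factors carrying an N-terminal polyhistidine tag and DsRed fusion were expressed in E. coli BL21-CodonPlus and purified on Ni–NTA. A custom Agilent array, made double-stranded by primer extension with Cy5-dUTP and blocked with 2% BSA, was incubated with 200 nM protein in PBS, 2% BSA, salmon testes DNA and 50 µM zinc acetate at 25 °C for 1 h and then washed.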
On to “CGCGTCCGCAGTGTCCCACTCCCGCCACTCCTTCCACCCCCGGAGTCACCTAGTGCAG”, for which the binding signal is 3780 fluorescence intensity (a.u.).
In the case of “TACACTGGTGGATGTGAATCATTGGAATGCATGCCTCCTGCGGAGTCACCTAGTGCAG” it was 3810 fluorescence intensity (a.u.).
In the case of “CTTCTTTCCCGCACGCGCGGCTCGCGCATGCATGCACGATCGGAGTCACCTAGTGCAG” it was 15000 fluorescence intensity (a.u.).
In the case of “CGGCACCACCAGTTGTCCGGCATGCGATGTGGTACCGAGACGGAGTCACCTAGTGCAG” it was 49300 fluorescence intensity (a.u.); in that of “GACGATCAAGATCGACACGACCAACGTGGCATGTTGCGTACGGAGTCACCTAGTGCAG”, 9470 fluorescence intensity (a.u.).
In the case of “ACAGGGGCAGGGGTCATGTGGTGGAGGTAATCAATTAATCCGGAGTCACCTAGTGCAG”, the binding signal is 3660 fluorescence intensity (a.u.).
In the case of “CCGTTAGCCTCCAACGATCCAAACCGCCTCGTCATAAATACGGAGTCACCTAGTGCAG” it was 3460 fluorescence intensity (a.u.).
Take “GAATTGCCACGTAGGCGCCACGTCATATGAAGACCGAGTCCGGAGTCACCTAGTGCAG”: the binding signal is 45500 fluorescence intensity (a.u.).
In the case of “CAAGCCAAGTCTGAAGAAGAAGAACTAGTCATCGCTTGCCCGGAGTCACCTAGTGCAG” it was 3820 fluorescence intensity (a.u.).
Turning to “TTCTCCGGCCGCCGCCGCCATCGCCGCCGGCCGTAGCATGCGGAGTCACCTAGTGCAG”, the binding signal is 56000 fluorescence intensity (a.u.).
In the case of “GCCTCTCCTTGCTTGCGTGCTCACTGTCGCTGACTGCTCTCGGAGTCACCTAGTGCAG” it was 4650 fluorescence intensity (a.u.); in that of “GGTTTTAACCCCGATTTCGTTCGACGTGGCGGCTGAGTCACGGAGTCACCTAGTGCAG”, 10800 fluorescence intensity (a.u.); in that of “GCCAGGCGACGCGACGAGTCAGCTCAGCTCGCGCCCGCGGCGGAGTCACCTAGTGCAG”, 3700 fluorescence intensity (a.u.).
In the case of “GAATAGTAACAATTAGTTTTGTGAATTTTGTGAAATACGCCGGAGTCACCTAGTGCAG” it was 52300 fluorescence intensity (a.u.).
In the case of “ACTATGGATATCTGTTTTAGCTGACATGGCATCCTACTCACGGAGTCACCTAGTGCAG” it was 8140 fluorescence intensity (a.u.); in that of “TTCACAACACTTGCATGAACTCAGGTGTCAATGGTAAGGTCGGAGTCACCTAGTGCAG”, 3560 fluorescence intensity (a.u.); in that of “CGATATACGTACACATGTGACATGACGTAATTTTACATCCCGGAGTCACCTAGTGCAG”, 4320 fluorescence intensity (a.u.).
“ATACTATGTTAATTTGTCTGTGTCCTAATGACGCACCATACGGAGTCACCTAGTGCAG”: the binding signal was 4820 fluorescence intensity (a.u.).
In the case of “CTGAAACCAACATCCAAGTCATCATGTCCAAGATGTCTCCCGGAGTCACCTAGTGCAG” it was 6640 fluorescence intensity (a.u.); in that of “CGAGAGCGAACGGCCGTCTGCCACGTCACTTTCGCCACCCCGGAGTCACCTAGTGCAG”, 41900 fluorescence intensity (a.u.).
In the case of “TCTTCATGTAGTCAGCATACATCTGTCACAGCCACAGACACGGAGTCACCTAGTGCAG” it was 4480 fluorescence intensity (a.u.); in that of “TCTATATTCTACTCAATGCTTGGTTCTAAATTGGCCTCAACGGAGTCACCTAGTGCAG”, 24700 fluorescence intensity (a.u.).
Regarding “CATATTATAAAATGTTGTGCTAATTATTATCGGTGTATATCGGAGTCACCTAGTGCAG”, the binding signal is 22300 fluorescence intensity (a.u.).
Turning to “GAAAATAAGGGAGTTTTCTGCAAAATTTGATGAATGGAAGCGGAGTCACCTAGTGCAG”, the binding signal is 3230 fluorescence intensity (a.u.).
In the case of “ACATCATGCCACATGCTTCCAAGAAGGATCCCATAGATGTCGGAGTCACCTAGTGCAG” it was 4220 fluorescence intensity (a.u.).
In the case of “ACGGCGGGAACAATTGTGGGCGGTGGCCTTGGCCGAATCGCGGAGTCACCTAGTGCAG” it was 55000 fluorescence intensity (a.u.); in that of “GTTAATGGTGACTTTATTTTCGTCTGTTACAAAACGGAAGCGGAGTCACCTAGTGCAG”, 3250 fluorescence intensity (a.u.).
In the case of “GATTTCTTTCTGCCGTCATCTTCGAATATCCATGACTCGCCGGAGTCACCTAGTGCAG” it was 3840 fluorescence intensity (a.u.).
Turning to “CGGAGGGATTCGATTTGGAAGGAATTGGATTCGGAGTTGACGGAGTCACCTAGTGCAG”, the binding signal is 33200 fluorescence intensity (a.u.).
In the case of “GGCGGTTTTGGATGACGTGGTGCCTACGTGGCTAATTTGACGGAGTCACCTAGTGCAG” it was 35600 fluorescence intensity (a.u.); in that of “CACCAGCACATAAACACAAACCCACAGAAGACATTGCATTCGGAGTCACCTAGTGCAG”, 5420 fluorescence intensity (a.u.); in that of “AATGAAATTAAACACACCCAACAAAATAAAAGACCAAACCCGGAGTCACCTAGTGCAG”, 3140 fluorescence intensity (a.u.).
With “TTGGCCACCTCCACCTCACTCGCATGAAGGCTAAGTGAGCCGGAGTCACCTAGTGCAG”, the binding signal was 4160 fluorescence intensity (a.u.).
In the case of “CCTTTTATCCGCTCTACGGACGCAGTCCACGTCAGCCGACCGGAGTCACCTAGTGCAG” it was 39200 fluorescence intensity (a.u.).
In the case of “CAAAGCGGCCCAACAATGAACACGTCACTTGTATTCACTACGGAGTCACCTAGTGCAG” it was 7510 fluorescence intensity (a.u.); in that of “TACCTCTTCAGTACAGCTGCAGCTGCTGACTGCTCACTACCGGAGTCACCTAGTGCAG”, 4340 fluorescence intensity (a.u.); in that of “CAGCTACAGGACGGCAGTACCCAGTACACGCACGCGTACCCGGAGTCACCTAGTGCAG”, 3640 fluorescence intensity (a.u.).
In the case of “AAACAACCAACTTTGCCTGCAAAACGGCAAAGAGATTAACCGGAGTCACCTAGTGCAG” it was 3920 fluorescence intensity (a.u.); in that of “CATCGCCGCGCGTGCACCAGAGGACCAGACCGACCGGCGTCGGAGTCACCTAGTGCAG”, 50200 fluorescence intensity (a.u.).
As to “TGATGTTCTTACTGGTGGTGCTGATGACAATACTGAACAGCGGAGTCACCTAGTGCAG”, the binding signal was 3840 fluorescence intensity (a.u.).
In the case of “TTAGTTTTATATAAAATGTGTCACATGATAATAGTAGTACCGGAGTCACCTAGTGCAG” it was 3870 fluorescence intensity (a.u.).
In the case of “TGAGCACCTCATCCACGCGTCATGCATCTGTGTCGGGGCTCGGAGTCACCTAGTGCAG” it was 45200 fluorescence intensity (a.u.).
In the case of “TATAAGCACAATGCAGCCTAGTTGTTGCCGTGACCTGAGTCGGAGTCACCTAGTGCAG”, the binding signal was 3180 fluorescence intensity (a.u.).
